High-throughput results deposited in PubChem by National Center for Advancing Translational Sciences (NCATS).
GLP-1R inv ag: inverse agonists of human GLP-1 receptor; Potency, µM (titrated, usually from 38.3 µM), most hits filed as inhibitors; AID 624417; actives 1.6% (n = 410,000); HEK293 GLP-1R CRE-luciferase, luminescence, 24 h; GLP-1R form is constitutively active; P43220; further: nearly all actives have a fitted effect of over 55% in size
Target sequence (P43220 whole entry, looked up): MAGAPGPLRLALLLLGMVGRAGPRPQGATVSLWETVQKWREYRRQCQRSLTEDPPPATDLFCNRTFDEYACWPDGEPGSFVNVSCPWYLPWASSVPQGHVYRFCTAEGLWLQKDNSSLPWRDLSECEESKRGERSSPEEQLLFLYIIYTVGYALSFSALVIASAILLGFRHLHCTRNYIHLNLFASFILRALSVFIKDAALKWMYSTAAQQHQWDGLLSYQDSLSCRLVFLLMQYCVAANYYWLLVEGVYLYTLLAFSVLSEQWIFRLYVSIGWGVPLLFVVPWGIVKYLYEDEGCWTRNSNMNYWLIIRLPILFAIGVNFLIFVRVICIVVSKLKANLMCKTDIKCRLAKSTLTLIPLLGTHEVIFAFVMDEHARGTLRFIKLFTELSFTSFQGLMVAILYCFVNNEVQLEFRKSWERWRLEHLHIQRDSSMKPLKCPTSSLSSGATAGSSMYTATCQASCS
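Inverse agonists were sought by their lowering of basal cAMP reporter luciferase output in HEK293 cells stably carrying constitutively active human GLP-1R, after 24 h compound treatment.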
GLP1R cytotox: cytotoxic in the GLP-1 receptor inverse agonist counter-screen; actives 0.13% (n = 410,000); HEK293 cAMP-luciferase reporter cells, luminescence, 24 h; AID 624418; Potency, µM (doses to about 38.3 µM), most hits filed as inhibitors;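 further: loss of luciferase light is scored as toxicity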
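A 23 nL compound transfer followed 12 hours of cell culture at 37 deg C; exposure then lasted 24 hr. Luciferase assay detection reagent was dispensed and plates read for luminescence after a 12 min room-temperature wait.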
GLP-1R agonist: agonists of human GLP-1 receptor; AID 624172; P43220; actives 0.007% (n = 380,000); HEK293 GLP-1R CRE-luciferase, luminescence, 4-6 h; cells express a hypersensitive GLP-1R form; Potency, µM (series often up to 45.6 µM), usual class: activators
ClpP mod: qHTS Assay for Activators of ClpP; AID 651965, 2013; Potency, µM (titrated, usually from 57.5 µM); actives 1.9% (n = 340,000); purified B. subtilis ClpP, FRET peptide cleavage, 20 min; active means well fitted falling curve with a large enough effect; inconclusive means small, poorly fitted or top-dose-only effect; inactive means no such curve, though single readings can be large or run the other way; further: the source files actives as falling curves though it sought activators and does not explain the sign; nearly all actives have a fitted effect of over 65% in size
Target sequence (P80244 whole entry, looked up): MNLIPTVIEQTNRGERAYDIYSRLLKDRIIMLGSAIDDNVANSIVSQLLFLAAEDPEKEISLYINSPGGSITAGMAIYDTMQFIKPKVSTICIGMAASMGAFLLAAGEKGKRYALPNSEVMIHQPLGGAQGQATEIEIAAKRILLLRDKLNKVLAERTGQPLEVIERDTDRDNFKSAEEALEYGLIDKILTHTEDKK
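Buffer: 100 mM Tris/HCl pH8, 100 mM KCl, 0.05% low protease BSA, 2.5% glycerol, 0.01% Tween-20. ClpP 10 microg/mL final; 20 min RT; delta FRET normalized to ADEP and DMSO controls.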
Of the large screens only hits and unclear results are named; the others gave an inactive call. This is a sample that favours compounds with a hit; in the whole collection about 3.2% have one here. Unless noted, the call rests on the fitted dose curve; in most records, active means well fitted curve in the direction sought with a large enough effect; inconclusive means small, poorly fitted or top-dose-only effect, or another doubt; inactive means no such curve, though single readings can be large; an effect the other way counts as inactive or inconclusive.

Cc1ccc(S(=O)(=O)NCC(NCc2ccc(F)cc2)c2ccccc2)cc1 (stereo not drawn)	GLP-1R inv ag 11µM
COc1cccc(CNC(=O)C(CC(C)C)NS(=O)(=O)c2ccc3c(c2)oc(=O)n3C)c1 (stereo not drawn)	none (no result: GLP-1R agonist)
O=[N+]([O-])CC(c1ccc(F)cc1)c1c[nH]c2ccccc12 (stereo not drawn)	GLP-1R inv ag 7.1µM
COc1ccc(CN2CCN(CCCc3ccccc3)C(CCO)C2)c(O)c1 (stereo not drawn)	none (no result: ClpP mod)
CCOc1ccc(NC(=O)CC2C(=O)N(c3cccc(C)c3)C(=O)N2CCC2=CCCCC2)cc1 (stereo not drawn)	GLP-1R inv ag inconclusive (no result: GLP-1R agonist)
CSc1ccc(CN(C)C(=O)C(Cc2ccccc2)NC(=O)c2ccccc2)cc1 (stereo not drawn)	GLP-1R inv ag inconclusive, GLP1R cytotox inconclusive
COc1cccc2c(Cl)c(CC=C(Cl)Cl)c(C)nc12	ClpP mod 10µM
Cc1ccc2nc(N(CCCN(C)C)C(=O)c3cc(-c4cccs4)nc4ccccc34)sc2c1	GLP-1R inv ag 2.51µM, GLP1R cytotox inconclusive
CCCS(=O)(=O)N1CCC(n2c(C)nc3cccnc32)CC1	none (no result: GLP-1R agonist)
C=CCOC(=O)Nc1c(C(=O)OC)[nH]c2ccc(Cl)cc12	ClpP mod 32µM
CC1CCN(c2nn3c(=O)c(C(=O)NCCCOC(C)C)cnc3s2)CC1	none (no result: GLP-1R agonist)
CCOc1ccccc1NC(=O)C(=O)NCCc1sc(-c2cccc(F)c2)nc1C	none (no result: GLP-1R agonist)
CC(=O)Nc1ccc(-c2cc3ccccc3o2)cc1	ClpP mod 14µM
CCOC(=O)c1cc(N2CCCCC2)nc2ccccc12	GLP-1R inv ag 7.9µM
CCOC(=O)c1ccccc1NC(=O)N(C(C)C)C1CCN(C(C)=O)CC1	ClpP mod 28.2µM (no result: GLP-1R agonist)
C(=C\c1c[nH]c2ccccc12)/c1ccnc2ccccc12	none (no result: GLP-1R inv ag, GLP1R cytotox, GLP-1R agonist)
COc1cc(NC(=O)CSc2ncc3c(n2)-c2ccc(Cl)cc2N(Cc2ccccc2)S3(=O)=O)cc(OC)c1	none (no result: GLP-1R agonist)
Cc1ccccc1NC(=O)c1nc(-c2ccncc2)no1	none (no result: GLP-1R agonist)
CCCC(=O)Nc1nc2nc(-c3ccccc3)cc(-c3ccccc3)n2n1	ClpP mod 13µM
CCC1C/C(=C\c2cccnc2)C(=O)/C(=C/c2cccnc2)C1 (stereo not drawn)	GLP-1R inv ag 3.5µM, GLP1R cytotox inconclusive
O=C(COc1ccc(Br)cc1Cl)NC(=O)NC1CCCC1	GLP-1R inv ag 3.55µM
COc1ccc2[nH]c(=O)c(C(c3nnnn3CC3CCCO3)N3CCCCC3)cc2c1 (stereo not drawn)	none (no result: ClpP mod)
CCCCNC(=O)C1CCN(Cc2ccc(OCc3ccccc3)cc2)CC1	GLP-1R inv ag 7.1µM, GLP1R cytotox inconclusive
CN(C(=O)CSc1cn(CC(=O)N2CCCCCC2)c2ccccc12)c1ccccc1	GLP-1R inv ag inconclusive (no result: GLP-1R agonist)
COc1cc(C(=O)Nc2cc3c(cc2C)n(C)c(=O)c(=O)n3C)cc(OC)c1OC	ClpP mod inconclusive (no result: GLP-1R agonist)
CCOc1ccc(-c2nc(C#N)c(NCc3ccc4c(c3)OCO4)o2)cc1	none
COc1ccc(CC(=O)Nc2ccc3nc(Nc4cccc(Cl)c4)cc(C)c3c2)cc1	GLP-1R inv ag 7.9µM
CCOC(=O)c1cnc2ccc(OCC)cc2c1NCc1ccccc1OC	ClpP mod 22µM
Cc1cccc(CNC(=O)Cc2csc3ccccc23)c1	GLP-1R inv ag inconclusive (no result: GLP-1R agonist)
CCCC1=Nc2cc(C(=O)NCc3ccc(OC)cc3)ccc2Sc2ccc(C)cc21	GLP-1R inv ag 4.5µM
c1ccc(CNCCC(Cc2ccccc2)c2ccco2)cc1 (stereo not drawn)	GLP-1R inv ag 8.9µM, GLP1R cytotox inconclusive
CC(=O)Nc1ccc2nc(-c3ccccn3)[nH]c2c1	ClpP mod 11µM
Cc1ccc(Cl)cc1-n1ncc2c(NC3CCCCCC3)ncnc21	GLP-1R inv ag 4.5µM (no result: GLP-1R agonist)
Cc1ccc(-c2noc(-c3nnn(CC(=O)Nc4ccc(C)cc4Cl)c3N)n2)cc1	none (no result: GLP-1R agonist)
CCOc1ccc(C(=O)NCC(c2ccc3c(c2)OCO3)N2CCOCC2)cc1 (stereo not drawn)	none (no result: GLP-1R agonist)
Cc1cc(C)cc(NC(=O)Nc2cc(-c3ccccc3)nn2C)c1	GLP-1R inv ag 8.9µM (no result: ClpP mod)
Cc1ccc(-c2nnc(-c3ccc(NC(=O)c4ccco4)cc3)o2)cc1	ClpP mod 32µM
Cc1cc(C)c2nc(N(CCCN(C)C)C(=O)c3ccc4c(c3)CCCC4)sc2c1	GLP-1R inv ag 4.5µM, GLP1R cytotox inconclusive
CN(N=O)c1ccc(/C=C/c2ccnc3ccccc23)cc1	none (no result: GLP-1R inv ag, GLP1R cytotox, GLP-1R agonist)
CC1C/C(=N\NC(=S)NC(C)C)CC(C)(C)C1 (stereo not drawn)	GLP-1R inv ag 4.47µM, GLP1R cytotox inconclusive
Cc1ccc(-n2ncc3c(NC4CCCCCC4)ncnc32)cc1Cl	GLP-1R inv ag inconclusive, ClpP mod 32µM (no result: GLP-1R agonist)
COc1ccc(OC)c(NC(=O)N(C)CCc2c(C)nn(C)c2C)c1	none (no result: GLP-1R agonist)
NC(N)=N/N=C/c1ccccc1	none
Cc1cccc(-c2noc(-c3cccnc3NCc3ccc(Cl)cc3)n2)c1	none (no result: GLP-1R agonist)
O=C1/C(=C/c2cccnc2)CC/C1=C\c1cccnc1	none (no result: ClpP mod)
COc1ccccc1NC(=O)C1CCCN(c2ncnc3c2nc2n3CCCCC2)C1 (stereo not drawn)	GLP-1R inv ag inconclusive (no result: ClpP mod)
CCN(c1ccc(OC)cc1)S(=O)(=O)c1ccc(-c2cc(C)no2)s1	GLP-1R inv ag 7.9µM
CCCc1cc(N2CCN(c3ccccn3)CC2)n2nc(C)c(-c3ccccc3)c2n1	ClpP mod 28.2µM
OC(COc1ccc2c(c1)OCO2)CN1CCN(c2ccccc2)CC1 (stereo not drawn)	GLP-1R inv ag 8.9µM (no result: ClpP mod)
CCOC(=O)CSC1=C(C#N)C(c2ccc(C)o2)CC(=O)N1 (stereo not drawn)	GLP-1R inv ag 0.56µM
O=C(c1cn(-c2ccccc2)nc1-c1ccccc1)N1CCOCC1	none
N#CC1=C(O)C(c2ccccc2)n2c1nc(=O)c1ccccc12 (stereo not drawn)	ClpP mod 18µM
COc1ccc(-c2ccc(C(C)=O)cc2)cc1[C@H]1[C@@H]2C=CCC[C@@]2(C)C(=O)N1Cc1ccccc1	ClpP mod inconclusive
Cc1c(C(=O)c2ccc(F)cc2)c2ccccn2c1CCc1ccccn1	GLP-1R inv ag 10µM (no result: ClpP mod)
CCOC(=O)c1[nH]c2cc3c(cc2c1NC(=O)CN1CCN(CCO)CC1)OCO3	ClpP mod 25µM
CCOC(=O)c1c(C(F)(F)C(F)(F)C(F)(F)C(F)(F)F)n[nH]c1C	GLP-1R inv ag 10µM, GLP1R cytotox inconclusive
N#Cc1cc(NC(=O)c2ccc(Cl)cc2)ccc1Sc1ccccc1	none
CC(C)SC1=NC(C)(C)C=C(/C=C/c2c(Cl)cccc2Cl)N1	GLP-1R inv ag 2.8µM
Cc1ccc(S(=O)(=O)NCCSCc2ccccc2)cc1	GLP-1R inv ag inconclusive
COC(=O)c1ccccc1NC(=O)Cn1c(=O)n(CCC(=O)NCc2ccccc2OC)c(=O)c2ccccc21	none
